Bioassay records: PubChem, Broad Institute
An excerpt weighted towards active compounds, which were near 2.4% of everything screened.
Pf Dd2 inh: blocks growth of Plasmodium falciparum Dd2 parasites; activity change, % at 10 µM; 2.3% of 94,000 active; P. falciparum Dd2 growth, SYBR Green, 72 h; stronger effect = lower value; AID 1159554; in the data active means activity change below about -80%; inconclusive means no clear call, values can overlap the other calls
C diff HTS: blocks growth of Clostridium difficile. Clostridium difficile clinical isolate growth, OD600, 24 h; stronger effect = lower value. growth activity, negative = inhibition, % at 16 µg/mL (by protocol). 0.25% of 86,000 active. AID 1259249;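 active means mean growth activity at or below -80% and every replicate also at or below -80%; inconclusive means mean at or below -80% but some replicate above -80%; inactive means mean growth activity above -80%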;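 further: 0% = DMSO wells and -100% = levofloxacin 16 µg/mL wells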
* hit, by the source's call; ? = inconclusive; . = no result shown.

SMILES | Pf Dd2 inh | C diff HTS
COc1ccc2c3c([nH]c2c1)[C@@H](CO)N(C(=O)C1CCCC1)CC31CCN(Cc2nccs2)CC1 | -59 | -3
COc1ccc(CN(C)C[C@H]2OCCCC[C@H](C)Oc3ccc(NC(=O)Nc4cccc5ccccc45)cc3C(=O)N([C@H](C)CO)C[C@H]2C)cc1 | -90* | -13
COc1ccc2c3c(n(C)c2c1)[C@H](CO)N(C(=O)Nc1ccccc1F)CC31CN(C)C1 | -79 | -11
CC(C)CC#Cc1ccc2c(c1)O[C@H](CN(C)C(=O)c1ccccc1F)[C@H](C)CN([C@H](C)CO)S2(=O)=O | -71 | 5
CO[C@@H]1CN(C)C(=O)c2cc(NC(=O)Cc3ccccc3)ccc2OC[C@@H](C)N(C(=O)c2ccccc2F)C[C@@H]1C | -50 | .
COc1ccc(NC(=O)Nc2ccc3c(c2)C(=O)N([C@@H](C)CO)C[C@@H](C)[C@@H](CN(C)Cc2ccc(C(F)(F)F)cc2)OCCCC[C@H](C)O3)cc1 | -76 | 8
C[C@@H]1CN([C@H](C)CO)C(=O)Cc2cc(NC(=O)CCCCCC(=O)Nc3ccccc3N)ccc2O[C@@H]1CN(C)Cc1ccc(C(F)(F)F)cc1 | -40 | 8
COc1ccccc1C#Cc1ccc([C@H]2[C@@H](C#N)N(C(=O)C3CCCC3)[C@@H]2CO)cc1 | -87* | -3
OC[C@@H]1Nc2ccc(-c3ccccc3)cc2[C@H]2[C@@H]1CCN2Cc1ccccc1F | -23 | 71
C[C@H](CO)N1C[C@H](C)[C@@H](CN(C)Cc2ccccc2)Oc2ccc(NC(=O)Cc3cn(C)c4ccccc34)cc2CC1=O | -82* | -5
CCCc1cn(CC[C@@H]2CC[C@@H](NC(=O)CCN3CCCCC3)[C@@H](CO)O2)nn1 | -7 | -1
CO[C@@H]1CN(C)C(=O)c2ccc(NC(=O)NC(C)C)cc2OC[C@H](C)N(Cc2ccccc2)C[C@@H]1C | -23 | .
COc1ccc(CN(C)C[C@@H]2OCCCC[C@@H](C)Oc3ccc(NC(=O)NC4CCCCC4)cc3C(=O)N([C@@H](C)CO)C[C@H]2C)cc1 | -32 | 3
C[C@@H]1CN([C@@H](C)CO)C(=O)c2cc(C#Cc3ccccc3F)cnc2O[C@H]1CN(C)C(=O)C1CCCCC1 | -33 | -23
CO[C@@H]1CN(C)C(=O)c2ccc(NS(=O)(=O)c3cn(C)cn3)cc2OC[C@@H](C)N(Cc2cccc(F)c2)C[C@H]1C | -10 | -3
C[C@H]1CCCCO[C@H](CN(C)C(=O)Nc2cccc3ccccc23)[C@@H](C)CN([C@@H](C)CO)C(=O)c2cc(NC(=O)Cc3ccccc3)ccc2O1 | -84* | -12
COc1ccc(C#Cc2ccc([C@@H]3[C@@H](CO)N4CCCCN(Cc5ccccc5F)C[C@H]34)cc2)cc1 | -80 | -97*
Cc1ccc(-c2ccc([C@@H]3[C@H]4CN(C(=O)Nc5cccc(F)c5)CC(=O)N4[C@H]3CO)cc2)cc1 | -13 | 24
C[C@H]1CN([C@@H](C)CO)S(=O)(=O)c2ccc(C#CC3(O)CCCC3)cc2O[C@H]1CN(C)C(=O)Cc1ccccc1 | -47 | -11
COc1ccccc1S(=O)(=O)N(C)C[C@@H]1Oc2cc(C#CCC(C)C)ccc2S(=O)(=O)N([C@@H](C)CO)C[C@@H]1C | -87* | 18
CC(C)C#Cc1cnc2c(c1)C(=O)N([C@H](C)CO)C[C@@H](C)[C@H](CN(C)Cc1ccccc1F)O2 | . | -12
COc1cccc(NC(=O)N2[C@H](CO)[C@H](c3ccccc3)[C@H]2CNCC(C)C)c1 | -82* | 3
CN(C)CCCNC(=O)C[C@H]1CC[C@H](NS(=O)(=O)c2ccccc2)[C@@H](CO)O1 | 17 | 4
Cc1cccc(-c2ccc(C3[C@@H]4CN(C(=O)c5ccncc5)C[C@H]3N4)cc2)c1 (some centres not stated) | -9 | -8
C[C@@H]1CN([C@H](C)CO)C(=O)c2cccc(NC(=O)CCCCCC(=O)Nc3ccccc3N)c2O[C@@H]1CN(C)S(C)(=O)=O | 21 | -3
SMILES | Pf Dd2 inh | C diff HTS
O=C(CC1CC1)Nc1ccc2c(c1)[C@H]1C[C@@H](CC(=O)NC3CCCCC3)O[C@@H](CO)[C@H]1O2 | 25 | 0
CCCN(C)C[C@H]1OCCCC[C@H](C)Oc2ccc(NC(=O)Nc3ccc(C(F)(F)F)cc3)cc2C(=O)N([C@@H](C)CO)C[C@H]1C | -69 | -31
C[C@@H]1CN([C@@H](C)CO)C(=O)Cc2cc(NC(=O)Nc3ccc(F)cc3)ccc2O[C@H]1CN(C)Cc1ccccc1 | -85* | -1
CC(C)NC(=O)N1[C@@H](CO)[C@@H](c2ccccc2)C12CN(Cc1ccccc1)C2 | -51 | -7
C[C@H](CO)N1C[C@H](C)[C@H](CN(C)S(=O)(=O)c2ccc(C#N)cc2)Oc2ncc(-c3cc4ccccc4o3)cc2C1=O | -18 | .
Cc1cccc(-c2ccc([C@@H]3[C@H](CO)N4CCCCN(CCC(F)(F)F)C[C@@H]34)cc2)c1 | -81* | 21
COc1ccc2c3c(n(C)c2c1)[C@H](CO)NCC31CN(Cc2ccc(-c3ccccn3)cc2)C1 | -88* | 6
C[C@@H]1CN([C@@H](C)CO)C(=O)Cc2cc(NC(=O)Cc3cn(C)c4ccccc34)ccc2O[C@H]1CN(C)Cc1ccc(Oc2ccccc2)cc1 | -90* | 41
COc1cccc(NC(=O)N2[C@H](CO)[C@H](c3ccccc3)[C@H]2CNC(C)C)c1 | -67 | -1
COc1ccc2c3c(n(C)c2c1)[C@@H](CO)N(S(=O)(=O)c1ccc(C)cc1)CC31CCN(C)CC1 | -59 | -5
C[C@@H]1CN([C@@H](C)CO)C(=O)c2ccccc2-c2ccccc2CO[C@H]1CN(C)C(=O)Nc1cccc(F)c1 | -83* | .
C[C@H](CO)N1C[C@H](C)[C@@H](CN(C)Cc2ccc(C(F)(F)F)cc2)Oc2c(NC(=O)CCCCCC(=O)Nc3ccccc3N)cccc2C1=O | -89* | -10
COc1ccc2c3c([nH]c2c1)[C@H](CO)N(Cc1ccc2c(c1)OCO2)CC31CN(C(=O)Nc2c(C)noc2C)C1 | -4 | 1
CCCN1[C@@H]2c3ccc(-c4cccc(F)c4)c(=O)n3C[C@H]1[C@H](CO)[C@H]2C(=O)NCC1CC1 | . | -11
O=C(C[C@H]1C[C@H]2c3cc(NC(=O)NC4CCCC4)ccc3O[C@H]2[C@@H](CO)O1)NCCN1CCCCC1 | 14 | 0
C[C@@H]1CCCCO[C@@H](CN(C)Cc2ccc(C(=O)Nc3ccccc3N)cc2)[C@@H](C)CN([C@H](C)CO)C(=O)c2cc(NS(=O)(=O)c3ccccc3)ccc2O1 | -81* | 3
C[C@H]1CN([C@@H](C)CO)C(=O)c2cc(NS(=O)(=O)c3cccs3)ccc2O[C@@H]1CN(C)S(=O)(=O)c1cccs1 | 21 | .
C[C@H]1CN([C@@H](C)CO)C(=O)c2cc(C#Cc3ccncc3)cnc2O[C@H]1CN(C)C(=O)CN(C)C | 3 | -5
C[C@H](CO)N1C[C@H](C)[C@H](CN(C)Cc2ccc(C(=O)Nc3ccccc3N)cc2)Oc2c(NC(=O)Nc3cccc4ccccc34)cccc2C1=O | ? | 3
CCC(=O)Nc1ccc2c(c1)C(=O)N(C)C[C@@H](OC)[C@H](C)CN(Cc1cc(-c3ccccc3)on1)[C@H](C)CO2 | -35 | .
C[C@@H]1CN([C@H](C)CO)C(=O)c2cccc(NC(=O)CCCCCC(=O)Nc3ccccc3N)c2O[C@@H]1CN(C)S(=O)(=O)c1ccccc1 | -89* | -7
COCC#Cc1ccc([C@H]2[C@H](CO)N3C(=O)CN(C(=O)CN4CCOCC4)C[C@@H]23)cc1 | -85* | 2
